In the library only some 5.9% were active in any assay of this set; here they are far more common.
rCAG RNA binder – binds r(CAG) RNA repeats | r(CAG) RNA repeat, TO-PRO-1 dye displacement fluorescence | inhibition, % at 3 µM | 1.3% of 370,000 active | AID 651821;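 active = inhibition above the plate cutoff, the mean of all test compounds on that plate plus 3 SD, cut at about 35% in these data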;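 note: 0% = DMSO alone and 100% = 100 µM mitoxantrone as full dye displacement; higher means more dye released from RNA so lower well fluorescence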
ABHD5-PLIN5 inh – ABHD5-PLIN5 protein interaction inhibition; AID 602281; inhibition, % at 4 µM; Q00G26+Q8WTS1; 0.78% of 360,000 active; Split G. princeps luciferase complementation, luminescence, 4 h;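 active = inhibition above the mean inhibition across every tested compound plus 3 SD, cut at about 22% in these data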;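 note: 0% = DMSO only wells and the 100% control is not disclosed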
ALR inh – human ALR oxidase inhibition via reduced H2O2 | inhibition, % (test concentration not listed) | 3.8% of 290,000 active | purified ALR, DTT oxidation, H2O2 HRP-luminol luminescence | AID 485317 | P55789;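 active = mean replicate inhibition above about 79%, with every replicate also reaching it, limit read from the data; inconclusive = only one of the two criteria met; inactive = mean below limit and not every replicate reaching it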
Target sequence (P55789 whole entry, looked up): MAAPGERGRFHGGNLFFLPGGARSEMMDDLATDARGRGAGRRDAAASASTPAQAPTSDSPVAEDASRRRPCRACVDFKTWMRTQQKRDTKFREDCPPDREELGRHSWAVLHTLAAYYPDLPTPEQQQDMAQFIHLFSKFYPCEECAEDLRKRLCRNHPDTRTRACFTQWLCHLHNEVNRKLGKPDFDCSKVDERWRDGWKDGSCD
PRMT1 FP inh – PRMT1 (human) inhibition, primary screen; Q99873; recombinant PRMT1, activity-based probe fluorescence polarization; inhibition, % at 2.79 µM; 1.3% of 370,000 active; AID 652257;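 active = inhibition above about 21% made by adding two undisclosed values, limit read from the data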
Rtt109 HAT inh – blocks Candida albicans Rtt109/Vps75 acetyltransferase activity. 0.16% of 330,000 active. inhibition, % at 34.9 µM. purified Rtt109/Vps75, ThioGlo CoA-SH fluorescence, 4 h;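 active = inhibition of at least 50% in every replicate; inconclusive = best replicate reaches 50% inhibition but some replicates fall short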
Target sequence (Q5AAJ8 whole entry, looked up): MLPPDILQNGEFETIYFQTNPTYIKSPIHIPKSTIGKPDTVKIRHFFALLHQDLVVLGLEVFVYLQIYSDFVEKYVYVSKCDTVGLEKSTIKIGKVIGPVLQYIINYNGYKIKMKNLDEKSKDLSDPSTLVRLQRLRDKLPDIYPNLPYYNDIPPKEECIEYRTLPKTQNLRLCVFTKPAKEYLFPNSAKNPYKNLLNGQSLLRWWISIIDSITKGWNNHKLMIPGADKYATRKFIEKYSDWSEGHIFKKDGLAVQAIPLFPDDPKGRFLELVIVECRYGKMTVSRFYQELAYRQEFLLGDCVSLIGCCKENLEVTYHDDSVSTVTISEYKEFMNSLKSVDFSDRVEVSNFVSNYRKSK
LANA-H2A inh – blocks KSHV LANA binding to histone H2A/H2B; Q9QR71; cell-free LANA-H2A/H2B peptide, fluorescence polarization; inhibition, % (test concentration not listed); 0.6% of 320,000 active; AID 2629; in the data active = inhibition mostly above about 10%, no sharp cut-off; inactive = mostly below about 6.7%
* hit, by the source's call; i = inactive; ? = inconclusive; nt = not tested or not shown.

SMILES	rCAG RNA binder	ABHD5-PLIN5 inh	ALR inh	PRMT1 FP inh	Rtt109 HAT inh	LANA-H2A inh
O=NN(CCCl)C(=O)NCC1=C[N+](=O)CC=C1	1	2	nt	-5	nt	nt
CC1(C)CC(=O)c2cnc(NC3CC3)nc2C1	-3	2	8	3	8	18*
CC(C)c1ccc(NC(=O)C2Cc3c(-c4cccc(F)c4)ccnc3O2)cc1 (stereo not given)	9	0	nt	7	nt	nt
Cc1cc(Nc2cccc(Br)c2)cc(=O)n1-c1cccc(Br)c1	12	nt	nt	0	nt	nt
O=C(CSc1nnc(CNC(=O)c2ccccc2F)o1)c1ccc(Cl)cc1	-1	-9	99*	-1	18	-2
CC(/C=N/NC(=O)Cn1cnc2c1c(=O)n(C)c(=O)n2C)=C\c1ccco1	1	7	-15	1	-5	3
COC(=O)C1CN(Cc2ccc(OC)cc2)CCS(=O)(=O)N1Cc1ccc(OC)cc1 (stereo not given)	5	nt	nt	5	nt	nt
CCCC1=C(C(=O)OCC)C(c2ccc(F)cc2)n2ncnc2N1 (stereo not given)	-1	-3	9	-2	12	2
CSc1nnc(N2C(=O)C(O)=C(C(=O)c3ccco3)C2c2ccccc2F)s1 (stereo not given)	7	-1	22	17	?	4
O=C(N/N=C/c1c(O)n(-c2ccc(Cl)cn2)c(=O)c2ccccc12)c1ccncc1	16	-3	80*	-5	4	-18
CC1C(=O)N(Cc2cn(CCC3OCCCO3)nn2)CCS(=O)(=O)N1Cc1ccc(-c2ccc(Cl)cc2)cc1 (stereo not given)	6	4	nt	0	nt	nt
C/C(=C\c1ccc(N)cc1)c1nc2ccccc2[nH]1	4	-2	99*	1	1	-2
CN(Cc1ccc(Cl)cc1)C(CCc1ccccc1)C(=O)NC1CCCCC1 (stereo not given)	1	-5	nt	-3	nt	nt
COc1ccccc1N1CCN(C(=O)CCC(=O)N2CCN(c3ccccc3OC)CC2)CC1	-9	-4	?	-4	4	2
CNC(=O)c1ccc(-c2sc3nc(N4CCOCC4)c4c(c3c2N)CC(C)(C)OC4)o1	1	-8	99*	-2	6	3
CCN(CC)c1ccc(NC(=O)CC2Oc3ccccc3NC2=O)c(C)c1 (stereo not given)	3	4	98*	6	21	6
Cc1cc(C)c2cccc(N)c2n1	1	4	-10	2	nt	-1
O=C1CC(c2ccccc2)Oc2cc(O)cc(O)c21 (stereo not given)	3	1	1	3	2	-2
Nc1nnnn1/N=C/C=C/c1ccccc1	3	3	0	0	-3	3
CC(=O)N1CCc2c1cccc2S(=O)(=O)NC(CC(C)C)C(=O)Nc1ccc(F)cc1Cl (stereo not given)	8	nt	nt	-2	nt	nt
COc1ccc(CNC2CCC23CCC(C)CC3)cc1 (stereo not given)	nt	nt	nt	2	nt	nt
CCOC(=O)C1Nc2ccc(C)cc2C2C=CCC12 (stereo not given)	33	11	10	23*	0	2
CN1/C(=C/C=N/n2cnnc2)C(C)(C)c2ccccc21	-1	4	94*	-1	13	-5
O=C(O)c1cccc(-c2csc(C(O)c3ccccc3)n2)c1 (stereo not given)	0	8	nt	0	nt	nt
COc1cc(/C=C/CN2CCN(CCC(C)C)C(CCO)C2)ccc1O (stereo not given)	-2	-2	94*	1	2	-3
SMILES	rCAG RNA binder	ABHD5-PLIN5 inh	ALR inh	PRMT1 FP inh	Rtt109 HAT inh	LANA-H2A inh
Cc1cccc(Cn2cc(CN3CC(N4CCN(CCOC(=O)c5cc6ccccc6o5)CC4)CS3(=O)=O)nn2)c1 (stereo not given)	6	nt	nt	2	nt	nt
CCOc1ccc(-n2c(N)c(C(=O)NCc3cccnc3)sc2=S)cc1	-1	-1	5	2	-13	3
CC(C)NC(=O)COC(=O)c1ccccc1CSC1=NCCS1	-1	-4	0	-6	-1	4
C/C(=N\NC(=O)CSc1nnc(C)s1)c1ccc(O)cc1	5	0	99*	-1	-2	0
O=C(O)CCn1cc(-c2ccc(Cl)cc2)nc1-c1ccncc1	3	-4	77*	0	-2	0
COC(=O)[C@]12C[C@H](CC(=O)N3CCOCC3)C(=O)N(Cc3ccccc3)C1=C[C@H](C1CCCC1)O[C@@H]2C	-1	nt	nt	2	nt	nt
COc1ccccc1-n1c(=S)[nH]c2c(sc(=S)n2-c2ccccc2C)c1=O	7	-7	-2	87*	3	nt
c1coc(-c2nnc(-c3ccco3)nn2)c1	31	5	nt	46*	-2	4
O=C(COC(=O)Cc1cccs1)Nc1ccc(OC(F)(F)F)cc1	-29	4	-27	78*	6	-15
CCOC(=O)CC1C(=O)NCCN1Cc1cccc(C(F)(F)F)c1 (stereo not given)	0	-6	-14	24*	-5	1
O=C(CSc1nnc(COc2ccc(Cl)cc2)o1)Nc1ccc(N2CCOCC2)cc1	-2	-3	nt	3	nt	nt
CCOc1ccc(-n2c(SCc3ccc(C#N)cc3)nnc2-c2ccco2)cc1	7	nt	nt	9	nt	nt
COc1cc(CNC(=O)Nc2nnc([C@H]3C[C@H](O)[C@@H](CO)O3)s2)cc(OC)c1OC	4	10	nt	-2	nt	nt
Oc1ccc(/C=N/NC(=S)NCC2CCCO2)cc1 (stereo not given)	-1	-5	98*	1	3	5
COc1ccc(CN2C(=O)COc3ccccc3C2c2nnnn2C2CCCCC2)cc1 (stereo not given)	13	nt	nt	2	nt	nt
CC1CC(Nc2ccccc2)c2ccccc2N1C(=O)c1ccncc1 (stereo not given)	-5	-6	-16	-3	-13	-2
Cc1ccc(C=NNC(=O)CSc2nc3sc4c(c3c(=O)n2-c2ccccc2)CCCC4)s1	11	nt	nt	2	nt	nt
CCc1noc(C)c1C(=O)Nc1cc(Cl)ccc1N1CCCC1	-2	-4	99*	-2	3	-1
CCCCCCC/C=C(\C)[C@@H](O)[C@@H](C)C(=O)N1CCC[C@@H]1C(=O)O[C@H](C(=O)O[C@@H](C)C(=O)O)[C@@H](C)CC	nt	nt	nt	4	nt	nt
COc1ccc(Nc2cc(C)nc(NCc3ccccc3)n2)cc1	7	22*	75*	-6	7	-7
CC(C)Nc1nc(NC(C)C)nc(N(C)N)n1	-4	1	1	-2	9	1

Source: PubChem BioAssay
